Compound activity as filed in PubChem BioAssay.
An excerpt weighted towards active compounds, which were near 4.5% of everything screened.
PfHsp90 set2: reduces growth (ATP signal) of yeast expressing P. falciparum Hsp90. S. cerevisiae expressing PfHsp90, BacTiter-Glo ATP, 48 h; yeast lacking PDR1 and PDR3 efflux regulators. actives 0.32% (n = 310,000). inhibition, % at 9.4 µM;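 active = every replicate shows inhibition above about 80%, whatever the replicate mean, limit read from the data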
tim10-1 inh: tim10-1 yeast growth inhibition. S. cerevisiae tim10-1 ts strain growth, BacTiter-Glo, 24 h. inhibition, % at 20 µM. actives 2.2% (n = 330,000);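 active = inhibition of at least 40%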;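 also: mutant grown at 25 °C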
tim23-1 inh: inhibits growth of tim23-1 mutant yeast; inhibition, % at 20 µM; actives 1.3% (n = 330,000); S. cerevisiae tim23-1 growth, BacTiter-Glo luminescence, 24 h; AID 463212;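 active = growth inhibition of the mutant yeast at or above 50%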;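 also: temperature-sensitive mutant grown at 25 °C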
SKKanGAS inh: blocks kanamycin growth of S. pyogenes SKKanGAS strain. BacTiter-Glo, 6 h. inhibition, % at 7.5 µM. actives 1.3% (n = 300,000);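 active = mean replicate score, as percent of positive control median, at least 50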;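 also: strain carries kanamycin resistance gene driven by streptokinase promoter and grows in 40 µg/ml kanamycin; loss of luminescence reflects streptokinase promoter inhibition or plain growth inhibition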
TIM10 inh: TIM10 yeast growth inhibition; S. cerevisiae TIM10 strain growth, BacTiter-Glo luminescence, 24 h; inhibition, % at 10 µM; actives 1.4% (n = 330,000); AID 463195;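 active = inhibition of 40% or more at the single tested concentration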;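 also: wild-type TIM10 isogenic control strain grown at permissive 25 °C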
NALP3 yeast inh: NALP3 inhibition in yeast; inhibition, % at 10 µM; Yeast reconstituted NLRP3/ASC/caspase-1, beta-gal luminescence, 24 h; actives 0.39% (n = 330,000);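 active = inhibition of 50% or more; inactive = inhibition below 50%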
tim10-1 confirm: tim10-1 yeast growth inhibition, confirmed; AID 463213; actives 56% (n = 7,400); inhibition, % at 20 µM; shares compounds with tim10-1 inh; S. cerevisiae tim10-1 ts strain growth, BacTiter-Glo, 24 h;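 active = inhibition of yeast growth at or above a set limit in either of two repeat tests at 20 µM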;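 also: tim10-1 mutant grown at permissive 25 °C to find synthetic lethal compounds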
TIM10 conf: confirmation of TIM10 yeast growth inhibitors. shares compounds with TIM10 inh. S. cerevisiae tim10 strain growth, BacTiter-Glo luminescence, 24 h. inhibition, % at 10 µM. actives 63% (n = 4,600);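 active = inhibition of yeast growth at or above a set limit in either of two replicates at 10 µM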; also: this counterscreen used the strain with wild-type TIM10
tim23-1 conf: confirmation of tim23-1 mutant yeast growth inhibitors. inhibition, % at 20 µM. shares compounds with tim23-1 inh. actives 83% (n = 4,400). AID 463218. S. cerevisiae tim23-1 growth, BacTiter-Glo luminescence, 24 h;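 active = inhibition above about 39% in either of two replicate wells at 20 µM, limit read from the data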;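 also: temperature-sensitive tim23-1 mutant grown at 25 °C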
Of the large screens only hits and unclear results are named; the others gave an inactive call (follow-up assays come after a bar, where shown).

CCOC(=O)c1c(C)oc2c1C(=O)c1ccccc1C2=O	tim10-1 inh 72, tim23-1 inh 79, TIM10 inh 73 (no result: SKKanGAS inh) | tim10-1 confirm 74 | TIM10 conf 64 | tim23-1 conf 94
NC(=O)c1cc(Cc2ccccc2)sc1NC(=O)c1ccco1	tim10-1 inh 50, tim23-1 inh 60, TIM10 inh 40 | tim10-1 confirm 48 | TIM10 conf inactive | tim23-1 conf 73
O=C1C(=O)c2c(C(=O)c3ccccc3)coc2-c2ccccc21	tim10-1 inh 93, tim23-1 inh 71, TIM10 inh 74 | tim10-1 confirm 91 | TIM10 conf 81 | tim23-1 conf 65
COC(=O)[C@]12C(=O)NC[C@H](CN1c1ccc(C(F)(F)F)cc1)N2C	none (no result: SKKanGAS inh)
Cc1ccc(C2=NN(C(=O)CSc3nnnn3C)C(c3ccco3)C2)cc1 (centres undefined)	none (no result: SKKanGAS inh)
CCN(CC)C(=S)SSC(=S)N(CC)CC	PfHsp90 set2 107, tim10-1 inh 88, tim23-1 inh 64, TIM10 inh 50 | tim10-1 confirm 99 | TIM10 conf 100 | tim23-1 conf 99
CCC(C(=O)O/N=C(\N)c1ccccc1)c1ccccc1 (centres undefined)	tim10-1 inh 55.9, tim23-1 inh 56.4, TIM10 inh 54.5 | tim10-1 confirm 52.7 | TIM10 conf 48.6 | tim23-1 conf 43.0
CCC(C)N1C(=O)N(c2cccc(Cl)c2)C(C)(O)CC1(C)C (centres undefined)	none
Cc1ccc(S/C=C\C(=O)c2ccccc2)cc1	tim10-1 inh 49.2, tim23-1 inh 57.6, TIM10 inh 43.8 | tim10-1 confirm 46.0 | TIM10 conf 55.1 | tim23-1 conf 62.0
CC(Oc1ccccc1)C(=O)N=C1SC2CS(=O)(=O)CC2N1c1ccc(F)cc1 (centres undefined)	none
O=[N+]([O-])c1cccc(NC(=S)N2CCc3ccccc32)c1	tim10-1 inh 43, tim23-1 inh 51 (no result: SKKanGAS inh) | tim10-1 confirm 32 | tim23-1 conf 49
CC(=O)c1ccc(NC(=O)C2CC(=O)N(C(C)C)C2)cc1 (centres undefined)	none (no result: PfHsp90 set2)
COc1ccc(C(=O)Nc2nc(CC(=O)NCCc3ccccc3OC)cs2)cc1	none
CC(=O)Nc1cn(-c2ccccc2)nc1-c1ccccc1	none
COc1ccccc1CCC(=O)OCC(=O)Nc1cccc(S(=O)(=O)N2CCOCC2)c1	none (no result: PfHsp90 set2)
O=C(CN1CCN(S(=O)(=O)c2ccc(Br)cc2)CC1)c1ccc(O)c(O)c1	none
CN(c1ccc(C(=O)Nc2ccc3c(c2)OCO3)cc1)S(C)(=O)=O	none
CC1CCN(S(=O)(=O)c2ccc(C(C)C)cc2)CC1	none
Cc1cc(C(F)(F)F)n2nc(C(=O)O)c(Cl)c2n1	none
CC(C)(C)OC1NS(=O)(=O)OCC1NCOC(Cl)(Cl)Cl (centres undefined)	none (no result: PfHsp90 set2)
CSc1ncccc1C(=O)OCC(=O)N(CC(C)C)c1c(N)n(Cc2ccccc2)c(=O)[nH]c1=O	none
Cc1ccnc(N2C(=O)c3cccc4c([N+](=O)[O-])ccc(c34)C2=O)c1	tim10-1 inh 90, tim23-1 inh 74, TIM10 inh 90 | tim10-1 confirm 90 | TIM10 conf 97 | tim23-1 conf 78
CC(C)(C)C(=O)Nc1ccc(C(=O)OC2CCCCC2)cc1	tim10-1 inh 41, tim23-1 inh 50 | tim10-1 confirm inactive | tim23-1 conf 42
c1ccc(CSc2nnc(Cc3ccccc3)o2)cc1	none
CC(=O)[C@H]1CC[C@H]2[C@@H]3CC=C4C[C@@H](O)CC[C@]4(C)[C@H]3CC[C@]12C	none (no result: SKKanGAS inh)
Brc1ccc(-c2nc(N/N=C/c3cccnc3)c3ccccc3n2)cc1	tim10-1 inh 82, tim23-1 inh 81, TIM10 inh 67 | tim10-1 confirm inactive | TIM10 conf 56 | tim23-1 conf 86
O=C(NCCc1ccccc1)C(c1cccs1)N(C(=O)CCl)c1ccc(Cl)cc1 (centres undefined)	tim10-1 inh 55, tim23-1 inh 53, TIM10 inh 56 | tim10-1 confirm 54 | TIM10 conf inactive | tim23-1 conf 58
COc1ccccc1CNC(=O)CN(C)S(=O)(=O)c1ccc(F)cc1	none
O=C(/C(=C/c1ccccc1)n1cncn1)c1ccc(Cl)cc1Cl	tim10-1 inh 79.8, tim23-1 inh 92.2, TIM10 inh 82.1 | tim10-1 confirm 82.1 | TIM10 conf inactive | tim23-1 conf 91.2
O=C(O)CN(CCc1ccccc1)S(=O)(=O)c1ccccc1	none
O=C(O/N=C1/CCCc2occc21)c1ccccc1	none
COc1cccc(CN(C)C(=O)c2cc(COc3ccc(-n4cncn4)cc3)on2)c1	tim10-1 inh 41, tim23-1 inh 51 | tim10-1 confirm 30 | tim23-1 conf inactive
O=[N+]([O-])c1cccc(C2NCC(c3ccccc3Cl)c3c2[nH]c2ccccc32)c1 (centres undefined)	tim10-1 inh 59, tim23-1 inh 58, TIM10 inh 63 | tim10-1 confirm 52 | TIM10 conf 58 | tim23-1 conf 76
Oc1ccc(N=Nc2n[nH]c(-c3ccc(Br)cc3)n2)cc1	none (no result: tim10-1 inh, tim23-1 inh, TIM10 inh, NALP3 yeast inh)
CNC(=O)c1nnsc1S(=O)c1ccc(Cl)cc1 (centres undefined)	tim10-1 inh 70, tim23-1 inh 52, TIM10 inh 77 | tim10-1 confirm 68 | TIM10 conf 73 | tim23-1 conf 51
CNC(=S)/N=C/NOCc1c(Cl)cccc1Cl	tim10-1 inh 63, tim23-1 inh 54, TIM10 inh 53 | tim10-1 confirm 55 | TIM10 conf 54 | tim23-1 conf 60
C=CCc1cccc(/C=N/NC(=O)c2ccccc2Br)c1O	tim10-1 inh 44, tim23-1 inh 62, TIM10 inh 64 | tim10-1 confirm inactive | TIM10 conf 58 | tim23-1 conf 61
COc1cc(C(=O)OCC(=O)N2c3ccccc3NC(=O)C2(C)C)ccc1OCC(C)C	none (no result: PfHsp90 set2)
Cc1csc2nc(O)c(C(=O)NC3CCCCC3)c(=O)n12	tim10-1 inh 40, tim23-1 inh 74 | tim10-1 confirm inactive | tim23-1 conf 56
CCOC(=O)C(=Cc1ccc(F)cc1)C(=O)OCC	tim10-1 inh 53, tim23-1 inh 55, TIM10 inh 43 (no result: PfHsp90 set2) | tim10-1 confirm 46 | TIM10 conf 48 | tim23-1 conf 60
CCN1C(=O)[C@H]2[C@H]3CN=C(SCc4ccccc4)N3[C@@](CC)(C(=O)OC)[C@H]2C1=O	none (no result: SKKanGAS inh, NALP3 yeast inh)
O=C(Nc1ccc(Cl)c(Cl)c1)N1N=CCC1c1ccccc1 (centres undefined)	tim10-1 inh 56, tim23-1 inh 52 | tim10-1 confirm 46 | tim23-1 conf 57
CN1CCN(c2cc(N3CCN(C(=O)c4ccco4)CC3)c3c4c(onc24)-c2ccccc2C3=O)CC1	tim10-1 inh 56, tim23-1 inh 69, TIM10 inh 47 | tim10-1 confirm 47 | TIM10 conf 48 | tim23-1 conf 74
Cc1occc1C(=O)Nc1sccc1C(N)=O	none
CCc1ccc(-c2nn(Cc3ccccc3)cc2C(=O)NCC2CCCO2)cc1 (centres undefined)	none (no result: SKKanGAS inh)
